Assay results from PubChem BioAssay AID588689 (Southern Research Specialized Biocontainment Screening …, 2011).
About 1,000 (0.29%) of roughly 340,000 compounds were called active. Cut-off read from the data, not from the text of the source: inconclusive = inhibition above about 29% without an active follow-up result; inactive = below that. These entries were drawn from the full list. Measured potencies and affinities stand elsewhere.

Molecular target: Genome polyprotein (Dengue virus type 2 (strain 16681-PDK53)) (UniProt P29991)
Experiment: Dengue-2 NS5 methyltransferase inhibitors, primary screen, biochemical, confirmation dose response (AID 588689)
Conditions: Dengue-2 NS5 methyltransferase capping enzyme assay, at 25 µM, stronger effect = higher value
[1] = measured here: pilot screen replicate inhibition

Chain of Genome polyprotein (Dengue virus type 2 (strain 16681-PDK53)) (P29991 whole entry, looked up): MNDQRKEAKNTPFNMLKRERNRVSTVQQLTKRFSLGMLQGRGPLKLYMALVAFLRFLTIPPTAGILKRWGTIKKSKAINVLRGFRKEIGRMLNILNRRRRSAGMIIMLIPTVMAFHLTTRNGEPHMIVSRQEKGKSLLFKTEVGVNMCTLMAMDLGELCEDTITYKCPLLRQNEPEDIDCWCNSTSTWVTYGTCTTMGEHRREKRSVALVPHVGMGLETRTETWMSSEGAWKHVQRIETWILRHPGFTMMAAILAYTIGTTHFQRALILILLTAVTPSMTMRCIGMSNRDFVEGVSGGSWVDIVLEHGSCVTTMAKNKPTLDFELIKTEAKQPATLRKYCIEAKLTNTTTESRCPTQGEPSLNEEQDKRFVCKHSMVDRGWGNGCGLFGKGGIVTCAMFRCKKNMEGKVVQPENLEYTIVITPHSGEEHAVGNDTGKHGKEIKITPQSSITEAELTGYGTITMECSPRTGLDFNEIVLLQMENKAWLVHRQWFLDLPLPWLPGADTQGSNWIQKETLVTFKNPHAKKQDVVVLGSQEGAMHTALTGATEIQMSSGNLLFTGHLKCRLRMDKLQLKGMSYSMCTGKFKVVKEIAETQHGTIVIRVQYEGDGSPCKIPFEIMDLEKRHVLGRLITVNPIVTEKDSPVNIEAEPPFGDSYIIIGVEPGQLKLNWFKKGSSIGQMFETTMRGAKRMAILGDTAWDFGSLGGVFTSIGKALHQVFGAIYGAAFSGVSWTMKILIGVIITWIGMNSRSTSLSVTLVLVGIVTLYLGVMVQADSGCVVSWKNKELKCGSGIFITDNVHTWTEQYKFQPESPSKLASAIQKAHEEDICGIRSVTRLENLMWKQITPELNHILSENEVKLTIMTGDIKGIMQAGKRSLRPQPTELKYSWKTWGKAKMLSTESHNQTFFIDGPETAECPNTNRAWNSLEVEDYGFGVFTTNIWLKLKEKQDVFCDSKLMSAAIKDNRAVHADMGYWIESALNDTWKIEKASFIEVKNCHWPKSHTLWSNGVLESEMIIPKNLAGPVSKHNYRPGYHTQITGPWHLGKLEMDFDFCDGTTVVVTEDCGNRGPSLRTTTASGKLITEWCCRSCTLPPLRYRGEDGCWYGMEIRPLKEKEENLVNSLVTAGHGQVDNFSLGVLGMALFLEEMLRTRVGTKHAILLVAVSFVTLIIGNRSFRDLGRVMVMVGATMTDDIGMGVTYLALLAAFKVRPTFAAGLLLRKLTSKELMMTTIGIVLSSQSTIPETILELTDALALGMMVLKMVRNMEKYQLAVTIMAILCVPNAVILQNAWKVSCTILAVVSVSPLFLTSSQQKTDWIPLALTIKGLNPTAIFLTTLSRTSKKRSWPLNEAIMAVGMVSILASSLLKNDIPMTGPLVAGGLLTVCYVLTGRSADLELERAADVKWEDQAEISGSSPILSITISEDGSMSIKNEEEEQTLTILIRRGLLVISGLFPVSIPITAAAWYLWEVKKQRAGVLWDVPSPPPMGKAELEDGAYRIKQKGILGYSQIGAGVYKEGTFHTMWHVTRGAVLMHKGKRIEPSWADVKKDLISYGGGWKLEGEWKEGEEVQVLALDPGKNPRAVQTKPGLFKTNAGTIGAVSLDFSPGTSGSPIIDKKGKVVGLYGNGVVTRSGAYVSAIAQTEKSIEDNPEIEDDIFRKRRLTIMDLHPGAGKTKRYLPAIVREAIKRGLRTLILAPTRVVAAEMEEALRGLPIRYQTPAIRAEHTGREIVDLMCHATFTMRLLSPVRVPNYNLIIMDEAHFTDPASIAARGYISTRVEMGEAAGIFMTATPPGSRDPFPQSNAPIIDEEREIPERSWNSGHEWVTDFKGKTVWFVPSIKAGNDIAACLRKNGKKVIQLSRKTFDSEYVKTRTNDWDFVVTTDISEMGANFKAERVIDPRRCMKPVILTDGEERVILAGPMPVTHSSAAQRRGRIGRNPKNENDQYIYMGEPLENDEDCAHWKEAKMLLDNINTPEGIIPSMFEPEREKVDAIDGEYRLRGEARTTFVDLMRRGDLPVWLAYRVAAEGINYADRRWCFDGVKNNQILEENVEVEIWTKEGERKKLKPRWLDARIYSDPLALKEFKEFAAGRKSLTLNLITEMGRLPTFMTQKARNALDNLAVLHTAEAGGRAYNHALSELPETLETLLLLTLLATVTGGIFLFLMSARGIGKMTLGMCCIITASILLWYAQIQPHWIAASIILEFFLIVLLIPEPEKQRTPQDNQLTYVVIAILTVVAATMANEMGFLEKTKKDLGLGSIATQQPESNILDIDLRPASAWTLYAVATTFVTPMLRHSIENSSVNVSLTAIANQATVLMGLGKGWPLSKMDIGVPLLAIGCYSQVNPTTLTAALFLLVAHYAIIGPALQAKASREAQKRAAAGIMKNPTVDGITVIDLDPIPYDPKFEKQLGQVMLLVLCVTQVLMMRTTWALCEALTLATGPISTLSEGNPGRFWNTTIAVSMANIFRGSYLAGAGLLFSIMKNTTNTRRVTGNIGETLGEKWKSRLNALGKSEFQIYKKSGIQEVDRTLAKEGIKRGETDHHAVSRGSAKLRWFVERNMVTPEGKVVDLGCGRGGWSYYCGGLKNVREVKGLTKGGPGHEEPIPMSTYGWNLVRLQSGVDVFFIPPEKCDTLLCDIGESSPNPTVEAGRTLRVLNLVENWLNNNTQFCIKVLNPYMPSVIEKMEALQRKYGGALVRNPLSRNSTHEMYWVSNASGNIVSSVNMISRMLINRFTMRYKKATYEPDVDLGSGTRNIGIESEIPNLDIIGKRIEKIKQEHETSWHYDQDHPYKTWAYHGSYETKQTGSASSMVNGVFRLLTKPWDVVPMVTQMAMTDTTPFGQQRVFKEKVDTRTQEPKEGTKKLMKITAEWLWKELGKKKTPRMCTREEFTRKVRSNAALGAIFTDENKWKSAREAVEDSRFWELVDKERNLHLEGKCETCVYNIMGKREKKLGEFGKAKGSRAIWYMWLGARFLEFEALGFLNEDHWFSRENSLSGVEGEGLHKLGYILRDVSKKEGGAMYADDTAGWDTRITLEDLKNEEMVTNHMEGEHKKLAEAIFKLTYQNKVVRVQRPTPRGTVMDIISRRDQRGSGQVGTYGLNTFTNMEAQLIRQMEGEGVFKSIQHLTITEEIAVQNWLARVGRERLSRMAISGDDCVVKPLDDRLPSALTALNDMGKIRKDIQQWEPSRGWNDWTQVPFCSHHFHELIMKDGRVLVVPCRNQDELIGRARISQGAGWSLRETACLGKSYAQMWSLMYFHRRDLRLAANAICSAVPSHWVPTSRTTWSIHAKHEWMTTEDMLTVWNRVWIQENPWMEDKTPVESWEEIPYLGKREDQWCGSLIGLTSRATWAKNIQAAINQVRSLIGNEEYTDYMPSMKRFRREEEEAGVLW

## CCOC(=O)Cc1csc(SC(C)C(=O)Nc2ccc(NC(C)=O)cc2)n1 (stereo not drawn)
  inhibition: -3.63% (inactive)

## Cc1ccc(/C=C/C2=NN(Cc3ccccc3Cl)C(=O)CC2)cc1
  inhibition: -2.71% (inactive)

## O=C(CCC1CCCC1)NCCS(=O)(=O)N1CCN(c2ccccc2)CC1
  inhibition: -5.17% (inactive)

## Cc1c(C(=O)OCC(=O)N2CC(=O)Nc3ccccc32)oc2ccc(Br)cc12
  inhibition: -0.83% (inactive)

## Cc1cccc(NC(=O)C(=O)NCC2CCCN2S(=O)(=O)c2cccs2)c1 (stereo not drawn)
  inhibition: 6.86% (inactive)

## Cc1onc(-c2ccccc2)c1C(=O)OCC(=O)c1ccc[nH]1
  inhibition: -1.1% (inactive)

## COC(=O)NC1CSCC1OC(=O)CN1C(=O)c2ccccc2C1=O (stereo not drawn)
  inhibition: 1.83% (inactive)

## NS(=O)(=O)c1ccc(NC(=O)COc2ccc(S(=O)(=O)N3CCCC3)cc2)cc1
  inhibition: -0.81% (inactive)

## O=C1NC(=O)N(c2ccccc2)C1=O
  inhibition: 0% (inactive)

## O=C1N/C(=C/c2ccc(Br)s2)C(=O)N1c1ccccc1
  inhibition: -5.43% (inactive)

## Cc1ccc(-n2nnnc2CS(=O)(=O)c2ccccc2)c(C)c1
  inhibition: -5.86% (inactive)

## C=CCc1ccccc1OCC(=O)OCCNC(=O)c1cccnc1
  inhibition: 3.9% (inactive)

## CSc1ccc(CNc2ccc(C)cc2)cc1
  inhibition: 2.76% (inactive)

## Cc1ccc(NCc2ccccc2)cc1
  inhibition: -5.19% (inactive)

## COc1ccc(OC)c(N=c2oc3c(OC)cccc3cc2C(=O)NCc2ccco2)c1
  inhibition: -9.6% (inactive)
[1]
  inhibition: -5.77%

## COc1ccccc1N=c1oc2c(OC)cccc2cc1C(=O)NCc1ccco1
  inhibition: 12.3% (inactive)
[1]
  inhibition: 6.37%

## O=c1oc2ccccc2c(O)c1C=Nc1cccnc1
  inhibition: -5.19% (inactive)

## O=[N+]([O-])c1ccc(Nc2ccccn2)c([N+](=O)[O-])c1
  inhibition: -9.54% (inactive)

## CN(C)c1cc(Nc2ccc(O)cc2)c([N+](=O)[O-])c2nonc12
  inhibition: -10.7% (inactive)

## CC(=O)Nc1ccc(Nc2cc(N3CCOCC3)c3nonc3c2[N+](=O)[O-])cc1
  inhibition: -6.25% (inactive)

## Nc1cc(Nc2ccccc2)c2nonc2c1[N+](=O)[O-]
  inhibition: -1.31% (inactive)

## CN(C)c1cc(Nc2cccc(O)c2)c([N+](=O)[O-])c2nonc12
  inhibition: 6.85% (inactive)

## CC(=O)Nc1ccc(Nc2cc(N(C)C)c3nonc3c2[N+](=O)[O-])cc1
  inhibition: -5.29% (inactive)

## COc1cccc(Nc2cc(N3CCOCC3)c3nonc3c2[N+](=O)[O-])c1
  inhibition: 2.01% (inactive)

## O=[N+]([O-])c1c(Nc2ccc(O)cc2)cc(N2CCOCC2)c2nonc12
  inhibition: 9.17% (inactive)

## Cc1ccc(-c2cc(C(=O)N3CCOCC3)c3cc(C)ccc3n2)cc1
  inhibition: -1.58% (inactive)

## O=C1CS/C(=C\S(=O)(=O)c2ccc(Cl)cc2)N1
  inhibition: -10.6% (inactive)

## CCC(=O)N1c2ccccc2-c2nnc(SC)nc2OC1c1ccc(N(C)C)cc1 (stereo not drawn)
  inhibition: -7.25% (inactive)

## Cc1cnn(C(=O)c2cc(-c3ccccn3)nc3ccc(Cl)cc23)c1
  inhibition: 8.88% (inactive)

## CCOC(=O)NC1(C(F)(F)F)NC(=O)N(C2CCCCC2)C1=O (stereo not drawn)
  inhibition: -2.12% (inactive)

## COc1ccc(CCNC(=O)CSc2nc(=O)n3cc(C)ccc3n2)cc1OC
  inhibition: 3.6% (inactive)

## CCCCn1c(SCC(=O)NNC(=O)c2ccccc2)n[nH]c1=O
  inhibition: 3.69% (inactive)

## Cc1nnc(SCC(=O)Nc2nc3ccccc3s2)n(N)c1=O
  inhibition: -2.58% (inactive)

## O=[N+]([O-])c1c(Nc2ccccc2O)cc(N2CCOCC2)c2nonc12
  inhibition: 6.36% (inactive)

## O=C(O)c1ccc(Nc2ccc([N+](=O)[O-])c3nonc23)cc1
  inhibition: -1.54% (inactive)

## O=C(O)c1cccc(Nc2ccc3nonc3c2[N+](=O)[O-])c1
  inhibition: 1.54% (inactive)

## O=C(O)c1cccc(Nc2ccc([N+](=O)[O-])c3nonc23)c1
  inhibition: 1.29% (inactive)

## Cc1c(Nc2cc(N3CCCCCC3)c3nonc3c2[N+](=O)[O-])c(=O)n(-c2ccccc2)n1C
  inhibition: -6.93% (inactive)

## CCNc1cc(Nc2c(C)n(C)n(-c3ccccc3)c2=O)c([N+](=O)[O-])c2nonc12
  inhibition: 6.99% (inactive)

## O=C(O)c1ccc(Nc2ccc3nonc3c2[N+](=O)[O-])cc1
  inhibition: -2.31% (inactive)

## O=[N+]([O-])c1c(Nc2ccccc2O)ccc2nonc12
  inhibition: 6.25% (inactive)

## O=C(COC(=O)/C=C/c1cccc(Br)c1)NCc1cccs1
  inhibition: -4.41% (inactive)

## COCCCNC(=O)Cn1cnc(C(=O)Nc2ccc(C)c(C)c2)n1
  inhibition: -3.97% (inactive)
[1]
  inhibition: 0.615%

## COc1cccc(Nc2nc(N)nc(-c3oc4ccccc4c3C)n2)c1
  inhibition: -4.01% (inactive)

## Cc1ccc(NS(=O)(=O)c2ccc(OCC(=O)NCC3CCCO3)cc2)cc1 (stereo not drawn)
  inhibition: 2.96% (inactive)
